The whole screen tested about 87,000 compounds, of which about 360 (0.41%) were called active. Cut-off read from the data, not from the text of the source: active = cytotoxicity above about 50%; inactive = the rest. Shown is part of a subset that was picked to be rich in actives.

This assay is described as follows: cytotoxicity in HT1080 fibrosarcoma cells, cell-based, fluorescence readout (AID 620).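 Note: cells exposed to compound overnight then 4 h with Alamar Blue; 0% = vehicle DMSO and 100% = killing control.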 Conditions: HT1080 viability, at 10 µM, hits give high values.
`Cc1nnc(Sc2nc3c(c(=O)[nH]c(=O)n3C)n2Cc2ccccc2Cl)s1`: the cytotoxicity is 1% (inactive).
Next, `O=C(COc1ccc(S(=O)(=O)Nc2ccccc2)cc1)N1CCOCC1`: -4.7% (inactive); `Cc1ccc(C(=O)N2CCC(C(N)=O)CC2)cc1C`: -2.5% (inactive).
Next, `NC(=O)C1CCN(C(=S)c2cccs2)CC1`: 8.7% (inactive); `NC(=O)Nc1ccc(Oc2c(F)c(F)c(F)c(F)c2F)cc1`: 6% (inactive); `COc1ccc(C(c2nnnn2C2CCCC2)N2CCN(C3CCCC3)CC2)cc1OC` (stereo not given): -1.8% (inactive).
The same measure for `O=c1ccc(Cc2ccccn2)n[nH]1`: -6.4% (inactive); for `Cc1ccc(-n2c(SCC(=O)OC(C)C)nnc2-c2cnccn2)cc1`: 0.6% (inactive); for `COc1ccc(CCn2c(-n3nc(C)cc3C)nc3c2c(=O)[nH]c(=O)n3C)cc1`: 55.6% (active).
Take `CCOc1ccc(/C=C2/SC(=S)N(n3c(C)ccc3C)C2=O)cc1`: the cytotoxicity was -16.1% (inactive).
With `CCc1ccc2nc(SCC(=O)N3CC(=O)Nc4ccccc43)c(C#N)cc2c1`, the cytotoxicity was -5.8% (inactive).
For `O=C1CCc2cc(S(=O)(=O)N3CCCC3C(=O)N3CCN(c4ccccc4)CC3)ccc2N1` (stereo not given), the cytotoxicity was -3.8% (inactive).
Take `CCOC(=O)CCP(=O)(O)C(C)(O)c1ccccc1` (stereo not given): the cytotoxicity was -7.3% (inactive).
Turning to `COc1ccc(C(=O)N2CCN(c3cccc(Cl)c3)CC2)c(OC)c1`, the cytotoxicity is 15.6% (inactive).
For `COc1ccc(CNC(=O)C2CC(c3ccc(F)cc3)=NO2)cc1` (stereo not given), the cytotoxicity was 3.2% (inactive).
`CCC(C)(C)n1c(=O)[nH]c2c(c1=O)CCC2`: the cytotoxicity was 25.2% (inactive).
Next, `COc1ccc(-c2nnc3n2N=C(C)CS3)cc1`: -10.3% (inactive).
Regarding `Cc1ccc2cc3c(N)c(C(=O)N4CCOCC4)sc3nc2c1`, the cytotoxicity is 3.2% (inactive).
Take `CSCCOC(=O)c1[nH]c2c(c1C)C(=O)CC(c1ccco1)C2` (stereo not given): the cytotoxicity is 62.4% (active).
The same measure for `COc1ccccc1C(=O)NC1CCCCCCC1`: 3.1% (inactive).
For `CCOc1ccc(N(CC(=O)Nc2ccccc2C)S(=O)(=O)c2c(C)noc2C)cc1`, the cytotoxicity was 54.9% (active).
The same measure for `Cn1c(=O)c2c(nc(SCCN3CCOCC3)n2Cc2ccc(Cl)cc2)n(C)c1=O`: -7% (inactive); for `CC(=O)n1nc(-c2ccccc2)nc1NCc1ccc(F)cc1`: -1.3% (inactive); for `COc1ccc(NC(=O)/C(Cl)=C(/Cl)S(=O)Cc2ccc(C)cc2)cn1` (stereo not given): 92.3% (active).
For `CC1CCN(S(=O)(=O)c2ccc3c(c2)C(=NO)c2cc(S(=O)(=O)N4CCC(C)CC4)ccc2-3)CC1`, the cytotoxicity was 4.2% (inactive).
Regarding `COc1cccc(C2=NOC(C(=O)NCc3ccc(F)cc3)C2)c1` (stereo not given), the cytotoxicity is -1.1% (inactive).
With `CCOc1ccccc1NC(=O)CSc1nnnn1-c1ccccc1`, the cytotoxicity is 7.2% (inactive).
For `CCOc1ccccc1NC(=O)Cn1nnc(C(=O)NCc2ccco2)c1N`, the cytotoxicity was 56.8% (active).
As to `CCN1C(=O)/C(=C\N2CCCc3ccccc32)SC1=S`, the cytotoxicity was 52.5% (active).
Consider `COc1cc(C2CC(=O)c3cnc(N)nc3C2)cc(OC)c1OC` (stereo not given), for which the cytotoxicity was 0.9% (inactive).
For `COc1ccc(-c2cc(C(F)(F)F)nc(S(C)(=O)=O)n2)cc1OC`, the cytotoxicity is 10.4% (inactive).
Next, `OCCN1CCN(Cc2cc(Cl)c3cccnc3c2O)CC1`: -4.1% (inactive).
The same measure for `CC(C)NC(=O)c1ccccc1-c1nc(-c2ccccc2Cl)no1`: 50.9% (active).
Regarding `COCCNc1nnc(SCC(=O)c2ccc3c(c2)OCO3)s1`, the cytotoxicity was 1.3% (inactive).
`COc1cc(-c2nnc3n2N=C(c2ccccc2)CS3)cc(OC)c1OC`: the cytotoxicity is 66.9% (active).
Next, `CCCCOc1ccc(S(=O)(=O)Nc2cc(OC)ccc2OC)cc1`: 4.8% (inactive).
For `Cc1cc(C)c(NC(=O)c2ccc(S(=O)(=O)N3CCOCC3)cc2)c(C)c1`, the cytotoxicity was -5.9% (inactive).
With `CC1=CC(C)(C)N(S(=O)(=O)c2ccc(C)cc2)c2ccccc21`, the cytotoxicity is 64.3% (active).
Take `COc1ccccc1NC(=O)Cn1nc(C(F)(F)F)c2c1CCCC2`: the cytotoxicity is -0.3% (inactive).
With `C=CCn1cc(C(=O)OC)c(=O)c2cc(S(=O)(=O)N3CCC(C)CC3)ccc21`, the cytotoxicity is 6.1% (inactive).
Next, `CCOCCCNC(=O)c1ccc(OC)cc1`: -2.5% (inactive).
As to `COc1ccc(C2C(C#N)=C(C)NC3=C2C(=O)c2ccccc23)cc1` (stereo not given), the cytotoxicity was 3% (inactive).
Next, `CC(=O)N1CCN(Cc2ccc(Br)s2)CC1`: -4.4% (inactive); `CCc1c(C)sc(NC(=O)C2CCCO2)c1C#N` (stereo not given): 0.6% (inactive); `Cc1ccc(C(=O)N2c3ccccc3N(Cc3ccccc3)C(=O)C2(C)C)cc1`: -12.6% (inactive).
In the case of `CC(C)c1ccc(C(=O)CSc2ncn[nH]2)cc1`, the cytotoxicity is -3.4% (inactive).
As to `COc1ccc(-c2noc(CN3CCCCC3)n2)cc1OC`, the cytotoxicity is 11.9% (inactive).
As to `CC(=O)c1ccc(NC(=O)C(Cc2ccccc2)NC(=O)c2ccco2)cc1` (stereo not given), the cytotoxicity is 16.9% (inactive).
As for `O=C(CSc1nc2ncc(Br)cc2[nH]1)Nc1ccc2c(c1)OCO2`, the cytotoxicity was 2.1% (inactive).
As for `O=C(Cn1c(CC(=O)N2CCCC2)nc2ccccc21)NCc1ccccc1`, the cytotoxicity was 3% (inactive).
For the molecule `O=C(NC(Cc1ccc2c(c1)OCO2)C(=O)N1CCCC1C(=O)O)c1ccccc1` (stereo not given), the cytotoxicity was 3.5% (inactive).
As to `Cc1ccc(NC(=O)c2nnn(CC(=O)Nc3ccccc3)c2N)cc1C`, the cytotoxicity is -2.3% (inactive).
In the case of `CSC1=Nc2sc3c(c2C2=NCCN12)CCCC3`, the cytotoxicity is 7.2% (inactive).
As to `Cn1c(=O)[nH]c2sc3c(c2c1=O)CC(C)(C)OC3`, the cytotoxicity is 27.1% (inactive).
The same measure for `Cn1ncc(N=Cc2ccc([N+](=O)[O-])cc2)c1C(=O)N1CCOCC1`: -3.9% (inactive).
As to `CCOc1ccc(-c2cc(C(=O)N3CCN(c4ccccn4)CC3)c3ccccc3n2)cc1`, the cytotoxicity is 52.4% (active).
The same measure for `CCSc1nnc(NC(=O)c2csc(C)c2)s1`: 25.7% (inactive); for `CCOC(=O)c1c(C)cc(=O)oc1C`: -21.5% (inactive).
The same measure for `CCc1cc2c(=O)n(Cc3ccco3)c(SCC(=O)N3CCCc4ccccc43)nc2s1`: -1.5% (inactive); for `CC(=O)c1ccc(Oc2cc(C)nc(-n3nc(C)cc3C)n2)cc1`: 50.3% (active).
On to `COc1ccccc1NC1=NC(C)(C)N=C(N)N1`, for which the cytotoxicity is -26.5% (inactive).
Turning to `CC(=O)N1[C@H](Cc2ccccc2)C=C[C@]1(C)C(=O)O`, the cytotoxicity was 6.6% (inactive).
Consider `O=S(=O)(c1ccc2c(c1)C(=NO)c1cc(S(=O)(=O)N3CCCCC3)ccc1-2)N1CCCCC1`, for which the cytotoxicity is 102% (active).
The same measure for `COc1ccc(-c2nc3ccccc3s2)cc1O`: -4% (inactive); for `Cc1ccc(N=Nc2c(C)[nH][nH]c2=O)c(C)c1`: 1.8% (inactive).

These data come from PubChem BioAssay AID620 (Sanford-Burnham Center for Chemical Genomics, 2007).
